Data from the supplement of paper PMC7695840.
Where a name gives a salt, the structure may show the parent alone.

How the values were obtained:
[1] = test system: Staphylococcus aureus MW2 delta-mecA (mecA-); test: normalized GFP fluorescence (growth of mecA- strain) (fraction of control range); higher = more growth of mecA- strain; conditions: compound concentration: 150 uM; cefoxitin: subinhibitory; fluorescent label: GFP
Method in brief: (§1)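 Pre-induced S. aureus MW2 mecA+ (DsRed) and ΔmecA (GFP) cells were mixed 1:1 in LB with a daily-set subinhibitory cefoxitin dose. They were dispensed at 5 µL/well onto 150 μM compound (1.5% DMSO) in 1536-well plates, single replicate. Growth was 20 h at 37 °C, 90% humidity, unshaken, and DsRed (540/590) and GFP (485/520) were then read. Each channel was scaled per plate between the medians of the single-strain controls. Plates with high No Treatment ratios and rows with DsRed/GFP >10 were excluded.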

[2] = test system: Staphylococcus aureus MW2 (mecA+); test: normalized DsRed fluorescence (growth of mecA+ strain) (fraction of control range); higher = more growth of mecA+ strain; conditions: compound concentration: 150 uM; cefoxitin: subinhibitory; fluorescent label: DsRed
Method in brief: as §1

| Structure (SMILES) | normalized GFP fluorescence [1] | normalized DsRed fluorescence [2] |
| --- | --- | --- |
| COC(=O)Nc1nc2cc(C(=O)c3ccccc3)ccc2[nH]1 | 0.145 | 1.25 |
| Cn1nnc2c(C(N)=O)ncn2c1=O [Temozolomide] | 0.456 | 1.11 |
| CCCCCCc1ccc(O)cc1O | 0.0569 | 1.59 |
| Cc1ccnc(NS(=O)(=O)c2ccc(N)cc2)n1 | 0.459 | 0.528 |
| Nc1c2c(nc3ccccc13)CCCC2 | 0.414 | 0.996 |
| Nc1ncnc2c1ncn2[C@@H]1O[C@H](CO)[C@@H](O)[C@@H]1O | 0.428 | 0.346 |
| CC(C(=O)O)c1ccc(-c2ccccc2)c(F)c1 (centres undefined) | 0.201 | 0.435 |
| CCN[C@H]1CN(CCCOC)S(=O)(=O)c2sc(S(N)(=O)=O)cc21 | 0.268 | 0.875 |
| CCCN[C@H]1CCc2nc(N)sc2C1 [Pramipexole dihydrochloride monohydrate] | 0.713 | 0.597 |
| CC(=O)Oc1ccc(C(c2ccc(OC(C)=O)cc2)c2ccccn2)cc1 | 0.399 | 0.669 |
| CO[C@@]1(NC(=O)CSCC#N)C(=O)N2C(C(=O)O)=C(CSc3nnnn3C)CS[C@@H]21 | 0.268 | 0.711 |
| NC(=O)N1c2ccccc2C=Cc2ccccc21 | 0.497 | 0.792 |
| Cc1ccc(C)c(OCCCC(C)(C)C(=O)O)c1 | 0.121 | 1.54 |
| CC(C(=O)O)c1ccc(C(=O)c2cccs2)cc1 (centres undefined) | 0.344 | 0.423 |
| Nc1nc(F)nc2c1ncn2[C@@H]1O[C@H](COP(=O)(O)O)[C@@H](O)[C@@H]1O | 0.362 | 0.656 |
| C[C@]12C=CC(=O)C=C1CC[C@@H]1[C@@H]2C(=O)C[C@@]2(C)[C@H]1CC[C@]2(O)C(=O)CO | 0.371 | 0.647 |
| CN(C)CCN(Cc1cccs1)c1ccccn1 | 0.185 | 0.778 |
| C#C[C@]1(OC(C)=O)CC[C@H]2[C@@H]3CCC4=CC(=NO)CC[C@@H]4[C@H]3CC[C@@]21CC (mixture of isomers) | 0.0291 | 0.642 |
| CC(=O)O[C@]1(C(C)=O)CC[C@H]2[C@@H]3C=C(C)C4=CC(=O)CC[C@]4(C)[C@H]3CC[C@@]21C | 0.381 | 0.78 |

| Structure (SMILES) | normalized GFP fluorescence [1] | normalized DsRed fluorescence [2] |
| --- | --- | --- |
| NCc1ccc(S(N)(=O)=O)cc1 | 0.22 | 0.71 |
| CC[C@]1(O)C[C@H]2CN(CCc3c([nH]c4ccccc34)[C@@](C(=O)OC)(c3cc4c(cc3OC)N(C=O)[C@H]3[C@@](O)(C(=O)OC)[C@H](OC(C)=O)[C@]5(CC)C=CCN6CC[C@]43[C@@H]65)C2)C1 | 0.501 | 0.633 |
| CCCNC(C)C(=O)Nc1ccccc1C (centres undefined) | 0.223 | 0.919 |
| COc1ccc2cccc(CCNC(C)=O)c2c1 [Agomelatine] | 0.243 | 0.62 |
| C[C@H]1O[C@H](O[C@H]2[C@H](O)[C@@H](O)[C@@H](O[C@H]3[C@H](O)[C@@H](O)C(O)O[C@@H]3CO)O[C@@H]2CO)[C@H](O)[C@@H](O)[C@@H]1N[C@H]1C=C(CO)[C@@H](O)[C@H](O)[C@H]1O (some centres undefined) | 0.505 | 0.683 |
| CC(C)(C)NC[C@H](O)COc1cccc2c1CCCC2=O | 0.401 | 0.5 |
| CC1=C(/C=C/C(C)=C/C=C/C(C)=C\C(=O)O)C(C)(C)CCC1 [Isotretinoin] | 0.0743 | 1.06 |
| Nc1ccc(S(=O)(=O)Nc2ncccn2)cc1 | 0.475 | 0.718 |
| CC(=O)O[C@]1(C(C)=O)CC[C@H]2[C@@H]3C=C(Cl)C4=CC(=O)CC[C@]4(C)[C@H]3CC[C@@]21C | 0.23 | 0.594 |
| OCCN1C[C@H](O)[C@@H](O)[C@H](O)[C@H]1CO | 0.514 | 0.724 |
| Cc1cccc(C)c1NC(=O)C(C)N (centres undefined) | 0.842 | 0.486 |
| CC(=O)Oc1cc2c(s1)CCN(C(C(=O)C1CC1)c1ccccc1F)C2 (centres undefined) [Prasugrel (Effient)] | 0.226 | 0.841 |
| CCCCC(=O)N(Cc1ccc(-c2ccccc2-c2nnn[nH]2)cc1)[C@H](C(=O)O)C(C)C | 0.105 | 0.898 |
| O[C@H]1[C@H](O)[C@@H](O)[C@H](O)[C@@H](O)[C@H]1O | 0.236 | 0.698 |
| Nc1nc(CC(=O)Nc2ccc(CCNC[C@H](O)c3ccccc3)cc2)cs1 [Mirabegron (YM178)] | 0.336 | 1.03 |
| CN1CCN(C(c2ccccc2)c2ccccc2)CC1 | 0.231 | 1.32 |
| Cc1ccc(C(=O)c2ccc(CC(=O)O)n2C)cc1 | 0.421 | 0.279 |
| CCCCC(=O)O[C@]1(C(=O)CO)CC[C@H]2[C@@H]3CCC4=CC(=O)CC[C@]4(C)[C@H]3[C@@H](O)C[C@@]21C | 0.382 | 0.447 |
